Structures can show the parent of a compound that is named as a salt. A number with no mark means an inactive call.
test system: primary human hepatic stellate cells (donor 1); assay: COL1A1 mRNA fold change vs DMSO (normalised to PSMB2); higher = more COL1A1 expression, active = hit call of the paper; settings: 48 h
Protocol: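 Secondary qRT-PCR screen in primary human HSCs (donor 1), 384-well plates, with compounds dispensed in quadruplicate and incubated for 48 h. Cells-to-CT lysates were used for multiplexed TaqMan qPCR of ACTA2 or COL1A1 with PSMB2 as reference. Fold changes versus DMSO come from a linear model (Ct_gene ~ Ct_PSMB2 + plate + chemical). A hit is defined as COL1A1 and ACTA2 FC <0.5 (FDR <0.05) with PSMB2 between 0.2 and 2.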

Compound	COL1A1 mRNA fold change
CCCSc1ccc2[nH]c(NC(=O)OC)nc2c1 [Albendazole] (33.3333 µM)	0.881
CC(C)(C)c1cc(NC(=O)Nc2ccc(-c3cn4c(n3)sc3cc(OCCN5CCOCC5)ccc34)cc2)no1 [Quizartinib  (AC220)] (11.1 µM)	1.01
O=S(=O)(NCCNC/C=C/c1ccc(Br)cc1)c1cccc2cnccc12 [H-89, Dihydrochloride] (11.1 µM)	0.594
O=C(Nc1cc(C(F)(F)F)cc(C(F)(F)F)c1)c1cc(Cl)ccc1O (33.3333 µM)	0.203 (active)
O=C1NC(=O)/C(=C/c2ccc(-c3ccc(F)cc3O)o2)S1 (33.3333 µM)	0.115
O=C1NCN(c2ccccc2)C12CCN(CCCC(c1ccc(F)cc1)c1ccc(F)cc1)CC2 [Fluspirilene] (14.0333 µM)	0.695
CCCCCCCCc1ccc(CCC(N)(CO)CO)cc1 [Fingolimod (FTY720) HCl] (11.1 µM)	0.392
CC1(C)CC(=O)c2c(C(F)(F)F)nn(-c3ccc(C(N)=O)c(N[C@H]4CC[C@H](OC(=O)CN)CC4)c3)c2C1 (33.3333 µM)	0.807
C[C@@H]1CN(CCCn2c3ccccc3c3ccccc32)C[C@H](C)N1 [Rimcazole dihydrochloride] (33.3333 µM)	0.14
CC[C@]1(O)C[C@@H]2CN(CCc3c([nH]c4ccccc34)[C@@](C(=O)OC)(c3cc4c(cc3OC)N(C)[C@H]3[C@@](O)(C(=O)OC)[C@H](OC(C)=O)[C@]5(CC)C=CCN6CC[C@]43[C@@H]65)C2)C1 [Vinblastine sulfate] (33.3333 µM)	0.513
CNc1nccc(-c2cccnc2Oc2cc(C(=O)Nc3cccc(C(F)(F)F)c3)ccc2C)n1 (33.3333 µM)	0.618
CCN(CC)CCOc1ccc(Cc2ccccc2)cc1 [DPPE fumarate] (33.3333 µM)	0.51
Cc1[nH]c(/C=C2\C(=O)Nc3ccc(S(=O)(=O)N(C)c4cccc(Cl)c4)cc32)c(C)c1C(=O)N1CCN(C)CC1 (33.3333 µM)	0.254 (active)
CN1CCN(Cc2ccc(-c3cnc4[nH]cc(-c5ccc6[nH]ccc6c5)c4c3)cc2)CC1 (6.66667 µM)	0.0518 (active)
Nc1ccc(C(=O)Nc2cccc(-c3nc(N4CCOCC4)c4oc5ncccc5c4n3)c2)cn1 (6.66667 µM)	1.15
Cn1cc(CNCC2CCN(c3ncc(C(=O)NO)cn3)CC2)c2ccccc21 [Quisinostat] (33.3333 µM)	0.00578
Cc1ccc(NC(=O)c2ccc(CN3CCN(C)CC3)cc2)cc1Nc1nc(-c2cccnc2)cs1 [Masitinib (AB1010, Masivet)] (6.66667 µM)	1.31
Clc1ccccc1CNCC1CCC(CNCc2ccccc2Cl)CC1 (stereo not given) (33.3333 µM)	0.055
Cc1cnc(-c2cnc(NCCNc3ccc(C#N)cn3)nc2-c2ccc(Cl)cc2Cl)[nH]1 (33.3333 µM)	1.04
Cc1ccc(-c2ccc3c(ccc4sc5c(c43)NC[C@@H](C)NC5=O)n2)cn1 (33.3333 µM)	1.21

Compound	COL1A1 mRNA fold change
C[C@H]1O[C@@H](O[C@H]2[C@@H](O)C[C@H](O[C@H]3[C@@H](O)C[C@H](O[C@H]4CC[C@@]5(C)[C@H](CC[C@@H]6[C@@H]5C[C@@H](O)[C@]5(C)[C@@H](C7=CC(=O)OC7)CC[C@]65O)C4)O[C@@H]3C)O[C@@H]2C)C[C@H](O)[C@@H]1O [Digoxin] (33.3333 µM)	0.0679 (active)
NS(=O)(=O)C#Cc1ccccc1 [Pifithrin->m] (33.3333 µM)	0.18
CCC/C=C\C=C/C(=O)N[C@@H](CC(N)=O)C(=O)NC(CC(N)=O)C(=O)N[C@@H](C(=O)N[C@H](CCCN)C(=O)N[C@@H](C(=O)N[C@@H](C(=O)N[C@@H](C(=O)N[C@H](C(=O)N[C@@H](Cc1ccccc1)C(=O)N[C@H](CCCN)C(=O)NC(C(=O)N[C@H](C(=O)NC(C(=O)NCC(=O)N[C@@H](CC(C)C)C(=O)N[C@H](C)C(=O)NC(C(=O)O)C1CCC(O)C(Cl)C1)C1CCC(O)CC1)[C@H](C)O)C1CCC(O)CC1)[C@H](C)O)C1CCC(O)CC1)C1CCC(O)CC1)[C@H](C)O)C1CCC(O)CC1 (stereo not given in full) (33.3333 µM)	1.59
C[C@]12CC[C@H](O)CC1=CC[C@@H]1[C@@H]2CC[C@]2(C)C(n3cnc4ccccc43)=CC[C@@H]12 [Galeterone] (33.3333 µM)	0.0557
CN1CCC(NC(=O)c2cc(-c3c(O)cc(O)cc3Oc3ccc([N+](=O)[O-])cc3)on2)CC1 (33.3333 µM)	1.15
COc1cc2ncn(-c3cc(OCc4ccccc4C(F)(F)F)c(C(N)=O)s3)c2cc1OC (33.3333 µM)	1.1
CC(C)NCCCn1c(Sc2cc3c(cc2I)OCO3)nc2c(N)ncnc21 (33.3333 µM)	0.844
O=C1Nc2ccccc2/C1=C1/Nc2ccccc2C1=O [Indirubin] (63.5333 µM)	0.897
CCN1CCC(n2cc(CNc3cc(Cl)c4ncc(C#N)c(Nc5ccc(F)c(Cl)c5)c4c3)nn2)CC1 (33.3333 µM)	0.124
C[C@@H](Oc1cc(-c2cnn(C3CCNCC3)c2)cnc1N)c1c(Cl)ccc(F)c1Cl (11.1 µM)	0.235 (active)
CCN(CC)CC#CCOC(=O)C(O)(c1ccccc1)C1CCCCC1 (stereo not given) [Oxybutynin chloride] (16.9333 µM)	0.755
CN(C)Cc1c(C(=O)NCCOc2ccc(C(=O)NO)cc2)oc2ccccc12 (33.3333 µM)	0.0321 (active)
CC(/C=C/C(=O)NO)=C\[C@@H](C)C(=O)c1ccc(N(C)C)cc1 [Trichostatin A] (3.33333 µM)	0.405 (active)
CSc1ccc2c(c1)C(N1CCN(C)CC1)Cc1ccccc1S2 (stereo not given) [Methiothepin maleate] (33.3333 µM)	0.00214
Cc1ccc2c(c1)c1c3n2CCNC3CCC1 (stereo not given) [Pirlindole mesylate] (20.6667 µM)	0.473
NC(N)=NC(=O)c1nc(Cl)c(N2CCCCCC2)nc1N [5-(N,N-hexamethylene)amiloride] (33.3333 µM)	0.0273 (active)
Cc1ccc(S(=O)(=O)/C=C/C#N)cc1 (33.3333 µM)	0.394
C#C[C@]1(O)CC[C@H]2[C@@H]3CCC4=Cc5oncc5C[C@]4(C)[C@H]3CC[C@@]21C [Danazol] (33.3333 µM)	0.0336 (active)
CN1CCC(CNc2ccc3ncc(-c4cccc(OC(F)(F)F)c4)n3n2)CC1 (6.66667 µM)	0.552
Cc1cc(Nc2cc(N3CCN(C)CC3)nc(/C=C/c3ccccc3)n2)n[nH]1 (11.1 µM)	0.343

Reference: the supplement of paper PMC9135407
